Assay results taken from PubChem BioAssay (NCI).
This is part of a sample that, as a whole, favours compounds with a hit. Of some 83,000 tested, about 20% had one in any assay.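 96-well plates, one dose, 48 hours. Percent growth reported; active if below 10.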 A number with no mark means an inactive call. Activity calls are given as the source filed them.

Key:
Assay in all cases: NCI-60 one-dose screen, 48 h (100 = growth as untreated, 0 = no growth, -100 = all killed)
Conditions in all cases: 10 µM unless noted
RPMI-8226 leukemia = tested on: RPMI-8226 leukemia
OVCAR-8 ovarian = tested on: OVCAR-8 ovarian
OVCAR-5 ovarian = tested on: OVCAR-5 ovarian
OVCAR-4 ovarian = tested on: OVCAR-4 ovarian
SK-OV-3 ovarian = tested on: SK-OV-3 ovarian
IGROV1 ovarian = tested on: IGROV1 ovarian
OVCAR-3 ovarian = tested on: OVCAR-3 ovarian
HS 578T breast = tested on: HS 578T breast
T-47D breast = tested on: T-47D breast
NCI/ADR-RES ovarian = tested on: NCI/ADR-RES ovarian

Compound | growth (RPMI-8226 leukemia) | growth (OVCAR-8 ovarian) | growth (OVCAR-5 ovarian) | growth (OVCAR-4 ovarian) | growth (SK-OV-3 ovarian) | growth (IGROV1 ovarian) | growth (OVCAR-3 ovarian) | growth (HS 578T breast) | growth (T-47D breast) | growth (NCI/ADR-RES ovarian)
Nc1ccc(C2=Nc3cccc4cccc(c34)S2)cc1 | 81.8% | 93.6% | 73.2% | 85.3% | 103% | 67.5% | 87.9% | 92.2% | 8.57% (active) | 
COc1ccc(-n2nc3c(c2-c2ccc(OC)c(OC)c2)-c2oncc2CC3)cc1 | 56.7% | 84.7% | 99.5% | 86.1% | 106% | 99.1% | 76.4% |  | 71% | 80.6%
C/C(=N/N=C(N)N)c1ccc(Cl)cc1 | 89.8% | 110% | 87.8% | 92.9% | 89.5% | 14.6% | 110% | 272% | 79.3% | 
COc1ccc(-c2c3c(nn2-c2ccc(N)cc2)CCc2cnoc2-3)cc1OC | 60% | 65% | 94.1% | 102% | 124% | 97.6% | 83.1% |  | 97% | 77.6%
COc1ccc2c(c1)nc(N)c1c3cc(C)c(C)cc3cn21 | 81.1% | 82.3% | 111% | 78.5% | 86.8% | 77.2% | 70.6% |  | 63.8% | 37.3%
Cn1c(=O)c2nc(SCc3ccccc3)n(C)c2n(C)c1=O | 117% | 106% | 97.6% | 118% | 99.2% | 139% | 117% | 104% | 98.4% | 112%
COc1ccc(-c2nc3sccn3c2-c2ccnc(S(C)(=O)=O)n2)cc1 | 86.5% | 111% | 96.7% | 80.4% | 105% | 37.9% | 84.3% | 94.3% | 36.4% | 104%
O=C(CCc1nnc2sc(-c3ccc(Cl)cc3Cl)nn12)c1nc2ccccc2[nH]1 | 2% (active) | -30.9% (active) | -52.6% (active) | -54% (active) | -52.4% (active) | 0.377% (active) | -80.6% (active) |  | -68.4% (active) | -0.815% (active)
Cn1cc(-c2csc(-c3c[nH]c4ncccc34)n2)c2cc(F)cnc21 | 70.3% | 77.5% | 87.1% | 62.4% | 81.8% | 66.5% | 87.8% |  | 43.7% | 63%
COc1ccc2c(c1)nc(N)c1c3cc(OC)c(OC)cc3cn21 | 42.8% | 40.9% | 62.5% | 69.8% | 43.9% | 65.4% | 37.6% |  | 64% | 33.9%
O=[N+]([O-])c1ccc(N/N=C\c2ccccc2[N+](=O)[O-])nc1 | 102% | 107% | 124% | 120% | 121% | 106% | 109% | 97.7% | 107% | 
COc1cc2c(C#N)n3c(c2cc1OC)C(=O)C(c1ccccc1)Oc1ccccc1-3 (configuration not stated) | 28.7% | 18.1% | 69.2% | 16% | 97.6% | 58.3% | 53.2% | 73.5% | 17.1% | 
CCC(C)CC(CC)NCCN1CCN(C(CC)CC(C)CC)C1=S (configuration not stated) | -46.2% (active) | 62.7% | 37.2% | 37.8% | 56.2% | 52.7% | 39.5% | 67.2% | -9.85% (active) | 56.4%
O=C(CCc1nnc2sc(Cc3ccccc3Cl)nn12)c1nc2ccccc2[nH]1 | 94.7% | 93.7% | 105% | 94% | 99.7% | 90.9% | 82.5% |  | 78.5% | 95.9%
CN1C(=O)C(=Cc2cn(Cc3ccccc3)c3ccc(Br)cc23)C(=O)N(C)C1=O | 92.6% | 97.9% | 14% | 107% | 90.4% | 97.3% | 103% | 113% | 83.7% | 
NS(=O)(=O)c1ccc(NC2=C(Cl)C(=O)c3ccccc3C2=O)cc1 | 61.2% | 88.6% | 102% | 94.4% | 90.2% | 75.3% | 98% | 142% | -48.3% (active) | 
Nc1nonc1-c1nc2ccccc2n1CC(=O)Nc1ccc2c(c1)COC2=O | 99.1% | 94.3% | 94% | 93% | 90.9% |  | 94.2% | 65.9% | 85.8% | 85.6%
COc1cccc2c1C(=O)c1c(O)c3c(c(O)c1C2=O)C[C@@](O)(/C(C)=N/NC(=O)c1cccc([N+](=O)[O-])c1)C[C@@H]3OC1CC(N)C(O)C(C)O1 (some centres not stated) | -55.6% (active) | -6.79% (active) | -9.12% (active) | -17.3% (active) | -29.7% (active) |  | -40.7% (active) | -12.3% (active) | -28.9% (active) | 58.3%
CCCc1cccc(CCC)c1O | 111% | 107% | 117% |  | 110% | 125% | 117% | 107% | 104% | 103%
Cc1cc(NC(=O)Nc2cccc3ccccc23)no1 | 102% | 105% | 98.9% | 103% | 103% |  | 113% | 107% | 87.6% | 103%
CCS(=O)(=O)OCCCl | 120% | 103% | 80.8% | 100% | 87.4% |  |  | 104% | 102% | 
Nc1ccc(S(=O)(=O)Nc2ncccn2)cc1 | 112% | 102% |  | 112% | 116% | 116% | 115% | 133% |  | 105%
Cc1cc(C(=O)O)c(C)cc1C(=O)O | 102% | 104% | 96% |  | 106% | 85.3% | 136% | 122% | 104% | 105%
CCCCCCCCCCCCCCCCCc1nccn1CCO | 82.3% | 80% | 71.4% |  | 94.6% | 68.5% | 86.2% | 83.4% | 47.1% | 
C[C@]12C[C@H](O)[C@H]3[C@@H](CCC4=CC(=O)CC[C@@]43C)[C@@H]1CC[C@@H]2C(=O)CO | 0.491% (active) | 104% | 43.8% | 97.7% | 81.3% |  | 110% | 108% | 92% | 
CC[C@]1(O)CC2CN(CCc3c([nH]c4ccccc34)[C@@](C(=O)OC)(c3cc4c(cc3OC)N(C)[C@H]3[C@@](O)(C(=O)OC)[C@H](OC(C)=O)[C@]5(CC)C=CCN6CC[C@]43[C@@H]65)C2)C1 (some centres not stated) | 2.81% (active) | 12.6% |  | 33.2% | 6.74% (active) | 15.9% | -56% (active) | 29.7% |  | -17.4% (active)
CCCCCCCCCCC[C@@H](C[C@H]1OC(=O)[C@H]1CCCCCC)OC(=O)[C@@H](CC(C)C)NC=O | 0.857% (active) | 62.9% | 94.4% |  | 88.1% | 60.3% | 69% | 53.6% | 76.5% | 37.5%
CCN(CC)c1ccc(N=Nc2cc(Cl)ccc2Cl)c(NC(=O)CCC(=O)O)c1 | 97.6% | 89.2% | 92.5% |  | 97.5% | 92.2% | 96.8% | 95.1% | 90.2% | 95.5%
S=C(Nc1ccc(C2=NCCN2)cc1)Nc1ccc(C2=NCCN2)cc1 | 94.4% | 96.2% | 97.7% |  | 108% | 108% | 110% | 110% | 83.2% | 93.2%
CC(C)(C)c1ccc(C(O)CCCN2CCC(C(O)(c3ccccc3)c3ccccc3)CC2)cc1 (configuration not stated) | -38.8% (active) | -38.5% (active) | -20.7% (active) |  | -48.9% (active) | 34.7% | -83.9% (active) | -45.3% (active) | -69.3% (active) | -46.6% (active)
